# Measured values as given in PubChem BioAssay.
# Assay: JC-1 mitochondrial signal, unstimulated myeloma cells – cell-based, JC-1 fluorescence, RPMI8226, 24 h, 100 nL compound, profiling panel (AID 1169); note: test concentration not given here
# Conditions: JC-1 mitochondrial potential fluorescence, higher = more signal
row,Structure (SMILES),z-score
1,CN1CCC(CCCO)=CC1c1ccc(CN2CCCC2)cc1 (stereo not drawn),-0.714
2,C=C[C@H](C)[C@@H](O)c1ccc(O)c2ccccc12,-0.94
3,COCCOC(=O)N1C(=O)[C@@]2(c3cc(C#CC4=CCCCC4)ccc31)[C@H](C(=O)N1CCc3cc(OC)c(OC)cc3C1)[C@H]1C(=O)O[C@H](c3ccccc3)[C@H](c3ccccc3)N1[C@@H]2c1ccccc1OCCO,-0.701
4,COC(=O)C1=CC(CCCO)=CC(C2CC2)N(Cc2sc3ccccc3c2Cl)C=C1C(=O)OC (stereo not drawn),-0.915
5,NC(=O)NCC#Cc1ccc2c(c1)[C@]1(C(=O)N2)[C@H](C(=O)N2CCCCCCC2)[C@H]2C(=O)O[C@H](c3ccccc3)[C@H](c3ccccc3)N2[C@@H]1c1ccc(OCCO)cc1,-0.165
6,COc1ccccc1CN1C(=O)c2ccccc2[C@@H](C(=O)NCCN2CCOCC2)[C@@H]1c1ccc(CO)cc1,0.711
7,O=c1cccc(C=Cc2ccccc2)o1,0.629
8,C=C[C@@H](COC(C)=O)N(Cc1ccc([N+](=O)[O-])cc1)S(=O)(=O)c1ccc(Br)cc1,0.667
9,CC(C)C(=C=CC[C@@H](O)c1ccccc1OCCO)C[C@@H](O)c1ccccn1,-0.0863
10,CCCCC=C[C@@H](NC(=O)c1ccc(C(=O)OC)cc1)c1ccccc1,-0.862
11,O=c1oc(-c2ccccc2)nc2cc(Br)ccc12,-0.0586
12,C=CC(COC(C)=O)NS(=O)(=O)c1ccc(Br)cc1 (stereo not drawn),0.392
13,CS(=O)(=O)CCOC(=O)C1=CC(CCCO)=CC(c2cccs2)N(Cc2cc3c(cc2Br)OCO3)C=C1C(=O)OCCS(C)(=O)=O (stereo not drawn),-0.308
14,CCC[C@@H]1C=C(C(=O)O)[C@H](c2ccc(C)cc2)N1S(=O)(=O)c1ccc(C)cc1,-0.131
15,CC(C)NC(=O)[C@@H]1c2ccccc2C(=O)N(Cc2ccccc2)[C@H]1c1ccc(CO)cc1,0.00231
16,Cc1ccc(S[C@]2(C(=O)NCc3ccccc3)CC(=O)N(Cc3ccccc3)[C@@H]2c2ccc(CO)cc2)cc1,0.0195
17,COC(=O)c1ccc(C(O)C2C=CC3C(=O)N(C)C(=O)C3N2NC(=O)OC(C)(C)C)o1 (stereo not drawn),-0.535

row,Structure (SMILES),z-score
1,COc1ccc(C(=O)Nc2cccc(CN3C(=O)[C@]4(O[C@H](CC(=O)N5CCC[C@H]5CO)[C@@H]([Si](C)(C)c5ccc(OC)cc5)[C@@H]4C)c4ccccc43)c2)cc1,-1.1
2,CC(C)Cc1ccc(CN2CC[C@@H](NS(=O)(=O)c3ccccc3)C2)cc1,-0.414
3,C=CCC(OC(C)=O)[C@@H]1[C@@H](N(Cc2cccc3ccccc23)C(=O)c2cccc3ccccc23)c2cc(OCCCO)ccc2N1C(=O)c1ccc2ccccc2n1 (stereo partly drawn),-0.133
4,COCCOC(=O)N1C(=O)[C@@]2(c3cc(C#CCNC(N)=O)ccc31)[C@H](c1ccc(OCCO)cc1)N1[C@H](c3ccccc3)[C@H](c3ccccc3)OC(=O)[C@H]1[C@@H]2C(=O)N1CCc2cc(OC)c(OC)cc2C1,-0.489
5,O=C1C=CC(=O)[C@@H]2CC(COc3ccccc3)=C3[C@@H](CCc4ccccc4)OB(O)C[C@@H]3[C@H]12,-1.01
6,[N-]=[N+]=NCc1ccccc1[C@@H]1OC(c2ccc(OCCCO)cc2)=N[C@]1(Cc1ccccc1N=[N+]=[N-])C(=O)NCc1ccccc1,-0.749
7,NCCCCCCNC(=O)[C@H]1C[C@H]2C(=O)NCC(=O)N2[C@H]1c1cccc(OCCO)c1,-0.417
8,CCCCCN1CC=CC23O[C@@H]4/C=C\CCC(C)OC(=O)C4[C@H]2C(=O)N(CCCCCO)[C@@H]3C1=O (stereo partly drawn),-0.982
9,O=C(NCc1ccccc1)[C@]1(CCS(=O)(=O)c2ccccc2)N=C(c2ccc(OCCCO)cc2)O[C@@H]1c1ccccc1,-0.762
10,C=CC(=C)C1=CCO[C@@H]1[C@H]1CCCN1S(=O)(=O)c1ccccc1[N+](=O)[O-],-0.112
11,COc1ccc(C(=O)Nc2cccc(CN3C(=O)[C@@]4(O[C@@H](CCn5cc(CCO)nn5)[C@H]([Si](C)(C)c5ccc(OC)cc5)[C@H]4C)c4ccccc43)c2)cc1,-0.136
12,CCCC[C@H]1OB(O)C[C@H]2C1=C(C)C[C@H]1C(=O)N(Cc3ccccc3)C(=O)[C@H]12,-0.333
13,COc1ccc(NN2C(C(O)c3ccc(OC)c(OCc4ccccc4)c3)C=CC3C(=O)N(C4CCCCC4)C(=O)C32)cc1 (stereo not drawn),0.0161
14,COCC(=C=CC[C@H](O)c1ccc(OCCO)cc1)C[C@H](O)c1cc(Cl)cc(Cl)c1O,0.04
15,O=C/C=C/c1ccc2c(c1)OCO2,0.365
16,Cc1ccc(S[C@]2(C(=O)NCC(C)C)CC(=O)N(Cc3ccccc3Cl)[C@@H]2c2ccc(CO)cc2)cc1,-0.492
